Among the data in the supplement of paper PMC6555819 are PBM binding z-score values, retold here.

The test concerns VDR:RXRa (NR concentration 270 nM, RXRa partner concentration 90 nM). The test is described as follows: PBM binding z-score (relative to random genomic background probes); higher = stronger binding; sequences stand for … in GC…GCGATTGACAGCGTAGAATGAAGG
As for the experimental part:
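Protein-binding microarray (Agilent 4x180K custom design, double-stranded 60-nt probes: 5' GC cap, 34-nt variable region, 24-nt constant primer region; full probe sequence given). Purified or IVT nuclear receptor:RXRα heterodimers (3:1 NR:RXRα, mostly 270:90 nM) or homodimers were incubated for 1 h in PBS with 2% milk and no ligand, then detected with Alexa488 antibodies. Fluorescence from o1-orientation probes (~5 replicates averaged) was converted to z-scores against 500 random hg19 background probes. Variable regions are seed direct-repeat (DR0–DR5) sites, all their single-nucleotide variants and half-site ablations.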
Sequence CAAACTAGTTCACGAAAGGTCAAAGTCGAATGAC gave a PBM binding z-score of 6.33. On to ATCCCTAGGTAACCAAGTTCAGTGAATGCCGAAC, for which the PBM binding z-score stood at 4.31. Sequence TCTTGTAGATCAACAGGATGTTAAGAAAGATCGA gave a PBM binding z-score of 0.149. Then CAAACTAGGTCAAAAGTCAAAGTCGAGCCAACCA, with 2.46. To GCGACTGGGGCGTCAGCAGGTTACCATAACTTAA belongs -0.382.

With TCTTGTAGATTAATAGAGGTTAAGAAAGTGCGCT, the PBM binding z-score worked out at 2.11.

Sequence GCTGGTAGATCAAGGTTAAGAAAGACTAAGCTAA gave a PBM binding z-score of 0.201. Take CCTTACGGGTCACTGAGAGGTTATAGCATTTGGA: the PBM binding z-score turned out to be 4.55. For the sequence GCTAACAGGCCATTTGGGTCACTCAATGACGGGC, the PBM binding z-score is 1.45. Then ACTTACGGGTCAACGAGGTTATAGCCCGCGTATA, with 7.59. With TCTATTCGTTGAAGGGCAACCGACGAGTCCGTTT, the PBM binding z-score is 1.08. Then GGAACGAGGGCAAAGTTGGTAGCATCTGTCGACG, with 1.14; and TCTTGTAGATCAACAGGAGGTTAAGATAGATCGA, with 0.488. CGAACTAGGTCATTGACAGGGCAGTGAATAGTAA displayed a PBM binding z-score of 2.15. Regarding TCGAGTAGGTTACCAATGGGGCTTTCAGCTTTCT, the PBM binding z-score was -0.42. Then GCATATAGGTAATACACGGTGAAAGTCCGATTGT, with -0.0227. In turn, ACTTACAGGTCAACGAGGTTATAGCACGCGTATA returned a PBM binding z-score of 7.66.

For TTACCCAGGTGAAGGTCGTTGATCCCTCTGTAGA, the PBM binding z-score was found to be 1.05. The sequence CTCGAAAGGTCGGTTGAGGCGAGTATACGGATAA registered a PBM binding z-score of 0.809. Consider CCGACTAGGGCAAAGGTTACCATACTCAGTACGA, for which the PBM binding z-score came out at 1.61. Then AATACAGGGCCATCGTAGGCCAGAGTACGCACAG, with -0.126; and AGAATGAGGGCACGCTGAGTTGATAGCAGAGTAG, with 2.35; and AGTCAAAGTTCAGGACGAGGGAACGTAAAGCACG, with 2.05. ACTAGCAGGCCAAGTTTGGGTCACTCGAACAAAG yielded a PBM binding z-score of 0.392. To GGAACGAGGGCAGAGTTGATAGCATCTGTCGACG belongs 0.0819; to TGGCCTAGGTCAGATCGGGCCAGTATACGCTATA, 0.424; to CGTCAAAGTTCAAGGTAACGCAACAGAAAGCAGC, 3.67. In the case of TAGCTTAGGTCATTCAGGGGCCAGTATAGAAAGC, the PBM binding z-score is 3.19. Then AGAACGAGGGAAATGAGTTGATAGCACGGGTGGC, with 0.62; and GTACCAAGGTGAATAGGTCGTTTATGAGTAGGCG, with 1.07; and GCTATAAGTTGAAAGGGCAACCGAATGATTCTCG, with 0.931. To TGAATGAGGTTGTAAGATCAGGGAACGTTGCAAA belongs -0.0386. Then TCTTGTAAATCAAGCAGGTTAAGAAAGCCTGAGT, with 0.479.

ACAGACAGGTGAAGAAGGTAACTCAGGCTATCAT came in with a PBM binding z-score of 0.439.

CTCGATAGGTCGGTTGAGGTGAGTATACGGATAA gave a PBM binding z-score of 0.436.

The sequence TCAGACAGGTGAAGGTATCTCAGGTACGCAGTCG came in with a PBM binding z-score of 0.814. The sequence AGAATGAGGTTATTACGATCAGGGAATTGCGGTC displayed a PBM binding z-score of 1.99.

As for ATCGAAAGGTCGACGAGGTGGGTATACACCGTTT, the PBM binding z-score stood at 4.34. To GATACAGGGTCAGCGAGAGGCCAGAGTATGGAAA belongs 3.67; to ATCTCTAGGTAAGACTCAGTTCAGAGAAGAACGC, 0.685.
